Consider ten molecules from PubChem BioAssay (NCATS).

Structures are written as SMILES. Values joined by “and” are separate entries in the source; they are usually repeats but may differ in a detail not shown here. Identical values can stand only once. Inconclusive results are not listed. Active and inactive are the calls of the source. Unless noted, calls follow the shape of the dose curve; as a rule, active = well fitted curve in the direction sought with a large enough effect; inconclusive = small, poorly fitted or top-dose-only effect, or another doubt; inactive = no such curve, though single readings can be large; an effect the other way counts as inactive or inconclusive.

The nature of assay [1]: qHTS assay for small molecule antagonists of peroxisome proliferator-activated receptor delta signaling (AID 588535; active = well fitted inhibition curve with a large enough effect in the signal ratio, with a control signal flat, not every such curve was filed as active; the % refers to the signal ratio;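 as to max response: cells co-treated with a PPAR-delta agonist as stimulator during compound exposure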). The conditions noted are these: HEK293T PPARd-UAS-bla, beta-lactamase FRET ratio, 18 h; 460 nm channel. In short, it runs like this:
(§1)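 Inhibition of PPAR-delta response element-driven beta-lactamase expression is measured in HEK293T cells exposed to a compound titration series for 18 hrs at 37 C. Half-maximal inhibition comes from Hill equation fitting.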
(In general: In qHTS, concentration-response curves come from the screen itself.)

For assay [2], the target named is Peroxisome proliferator-activated receptor delta (Homo sapiens) (UniProt Q03181). Described as above. The conditions noted are these: HEK293T PPARd-UAS-bla, beta-lactamase FRET ratio, 18 h; series mostly up to 76.7 µM. In outline: as §1
Chain of Peroxisome proliferator-activated receptor delta (Homo sapiens) (Q03181 whole entry, looked up): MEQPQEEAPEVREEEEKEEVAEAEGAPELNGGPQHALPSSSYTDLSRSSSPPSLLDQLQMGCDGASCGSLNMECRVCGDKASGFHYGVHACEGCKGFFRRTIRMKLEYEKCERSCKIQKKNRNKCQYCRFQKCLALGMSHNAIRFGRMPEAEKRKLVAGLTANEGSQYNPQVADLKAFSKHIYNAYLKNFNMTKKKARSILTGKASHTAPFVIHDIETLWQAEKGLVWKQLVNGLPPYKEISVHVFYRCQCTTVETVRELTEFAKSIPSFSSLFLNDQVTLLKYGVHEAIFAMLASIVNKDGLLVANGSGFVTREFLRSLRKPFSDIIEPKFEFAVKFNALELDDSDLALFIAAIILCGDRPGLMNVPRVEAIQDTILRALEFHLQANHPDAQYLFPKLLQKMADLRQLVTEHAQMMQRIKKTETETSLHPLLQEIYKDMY
For assay [3], the target named is Vitamin D3 receptor (Homo sapiens) (UniProt P11473). Kind of assay: qHTS assay for small molecule antagonists of vitamin D receptor signaling (AID 588541; calls by dose curve;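 also: receptor activated by calcitriol during compound treatment; % is scaled to controls: 0 for no effect and ±100 for the full control effect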). To be noted: HEK293T VDR-UAS-bla, beta-lactamase ratio, antagonist mode; series mostly up to 76.7 µM. In short, it runs like this: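 VDR-UAS-bla HEK293T cells (2000/well, 2% charcoal-stripped FBS) were treated with titrated compounds plus 1-alpha,25-dihydroxyvitamin D3 (50 nM or 3 nM final) for 16 h at 37 C. CCF4 beta-lactamase fluorescence was read; Hill fits gave IC50.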
Chain of Vitamin D3 receptor (Homo sapiens) (P11473 whole entry, looked up): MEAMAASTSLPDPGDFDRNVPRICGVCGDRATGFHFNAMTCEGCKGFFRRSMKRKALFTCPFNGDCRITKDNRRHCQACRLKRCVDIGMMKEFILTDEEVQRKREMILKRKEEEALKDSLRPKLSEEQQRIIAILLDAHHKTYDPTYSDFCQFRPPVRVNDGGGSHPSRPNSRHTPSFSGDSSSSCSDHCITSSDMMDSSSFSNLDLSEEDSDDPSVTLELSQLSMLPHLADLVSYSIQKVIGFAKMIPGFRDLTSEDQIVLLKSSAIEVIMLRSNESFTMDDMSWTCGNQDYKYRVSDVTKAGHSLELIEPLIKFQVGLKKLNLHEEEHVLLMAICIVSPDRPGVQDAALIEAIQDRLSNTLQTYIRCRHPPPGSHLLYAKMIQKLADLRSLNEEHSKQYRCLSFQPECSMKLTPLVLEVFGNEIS

For assay [4] the target is unchanged. Kind of assay: qHTS assay for small molecule agonists of vitamin D receptor signaling (AID 588543; calls by dose curve;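 also: 0% = DMSO basal and 100% = reference agonist control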). To be noted: HEK293T VDR-UAS-bla, beta-lactamase ratio, 16 h; series mostly up to 76.8 µM. In short, it runs like this: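 VDR-UAS-bla HEK293T cells, 2000/well, 2% charcoal-stripped FBS; compound titration 16 h at 37 C; CCF4 beta-lactamase ratio read. Normalized to 50 nM 1-alpha,25-dihydroxyvitamin D3 (100%) and DMSO; Hill fit gives EC50, efficacy.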

Assay [5] addresses Thyroid hormone receptor beta (Homo sapiens) (UniProt P10828). Put plainly: qHTS assay for small molecule agonists of thyroid hormone receptor beta signaling (AID 588545; calls by dose curve). To be noted: TR-UAS-bla GripTite HEK 293, beta-lactamase ratio, agonist mode, 18 h, percent of T3 response, DMSO as zero; series mostly up to 76.7 µM. In outline: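 HEK 293 TR-UAS-bla; agonist mode; 18 hrs, 37 C; CCF4, ex 405/em 460 and 530 nm; norm. T3 10 nM = 100%, DMSO = 0%; Hill fit → EC50, efficacy.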

The target is the same in assay [6]. Put plainly: qHTS assay for small molecule antagonists of thyroid hormone receptor beta signaling (AID 588547; active = well fitted inhibition curve with a large enough effect in the signal ratio, with a control signal flat, not every such curve was filed as active; the % refers to the signal ratio;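 also: cells stimulated with 0.4 nM T3 agonist during compound exposure; % is scaled to controls: 0 for no effect and ±100 for the full control effect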). The conditions noted are these: TR-UAS-bla HEK293, beta-lactamase ratio, antagonist mode, 18 h. In short, it runs like this:
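TR-UAS-bla GripTite HEK293 cells in 2% charcoal/dextran FBS medium were preincubated 4 h at 37 C, given compound (0.59 nM to 92 uM) plus 0.4 nM T3 (final) for 18 h, then CCF4 for 2 h at RT; Hill fit gave IC50.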

The nature of assay [7]: qHTS assay for small molecule agonists of the antioxidant response element (ARE) signaling pathway (AID 651741; active = well fitted activation curve with a large enough effect in the signal ratio; the % refers to the signal ratio; also: % of control where 0% means no effect). To be noted: HepG2 ARE-bla reporter, beta-lactamase FRET ratio, 16 h; series mostly up to 96 µM. In short, it runs like this: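 Reporter: beta-lactamase under ARE, stably in HepG2. Exposure: 16 h, 37 C, compounds delivered in DMSO by pin tool after 5 h cell preincubation. Readout: FRET substrate fluorescence after 2 h at RT.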

Assay [8] in a line: qHTS assay for environmental chemicals that activate the Aryl hydrocarbon Receptor (AhR) signaling pathway (AID 651777). Also: % of control where 0% means no effect; nearly all actives have a fitted effect of over 15% in size. The conditions noted are these: 1A2-DRE human hepatoma cells, luciferase, 24 h; activation: stronger effect = higher value. In outline:
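Following a 24 hr incubation with test chemicals at 37 C and 5% CO2, 1A2-DRE human hepatoma cells received One-Glo reagent; after 30 min at room temperature, luciferase output reflected CYP1A2 induction via AhR.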

Assay [9] deals with Peroxisome proliferator-activated receptor alpha (Homo sapiens) (UniProt Q07869). Kind of assay: qHTS assay for small molecule agonists of the peroxisome proliferator-activated receptor alpha (PPARalpha) signaling pathway (AID 651778). Also: % of control where 0% means no effect. To be noted: PathHunter PPARalpha complementation, chemiluminescence, 6 h; max response: stronger effect = higher value. In outline:
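Cells plated at 2,000/well and held overnight at 37 C, 5% CO2, then compound added by pin tool for 6 hr; after PathHunter detection reagent and 60 min at room temperature, chemiluminescence from enzyme complementation was read.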

Assay [10] in a line: qHTS assay for small molecule agonists of the antioxidant response element (ARE) signaling pathway measured by Nrf2-dependant transcriptional activity (AID 720636; active = well fitted curve in the direction sought with a large enough effect in the repeat runs; an effect the other way counts as inactive or inconclusive; also: % of control where 0% means no effect). To be noted: ARE-luc HepG2, Nrf2 luciferase reporter, 16 h; series mostly up to 92.4 µM. In short, it runs like this:
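ONE-Glo luminescence, read 30 min after reagent addition at room temperature, reflected ARE reporter activity in HepG2 cells that had been incubated with compound for 16 hr at 37 C in 1% dialyzed FBS.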

Assay [11] is described as follows: qHTS assay for small molecule agonists of the antioxidant response element (ARE) signaling pathway measured by Nrf2-dependant transcriptional activity - cell viability counter screen (AID 720653; active = well fitted curve in the direction sought with a large enough effect in the repeat runs; an effect the other way counts as inactive or inconclusive; also: % is scaled to controls: 0 for no effect and ±100 for the full control effect). The conditions noted are these: ARE-bla HepG2 viability, CellTiter-Glo ATP luminescence, 16 h; max response: stronger effect = lower value. In short, it runs like this:
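ARE-bla HepG2 cells (2,000/well) rested 5 hrs at 37C/5% CO2, then exposed to compounds in DMSO for 16 hrs. Viability was read in the same wells as intracellular ATP by luminescence, 30 min at room temperature after reagent addition.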

The target in assay [12] is Nuclear receptor subfamily 1 group I member 2 (Rattus norvegicus) (UniProt Q9R1A7). Kind of assay: qHTS assay for small molecule activators of the rat pregnane X receptor (rPXR) signaling pathway (AID 651751; call rule not given here; also: 0% is about no effect). To be noted: rPXR reporter cells, luciferase (One-Glo), 24 h.
Chain of Nuclear receptor subfamily 1 group I member 2 (Rattus norvegicus) (Q9R1A7 whole entry, looked up): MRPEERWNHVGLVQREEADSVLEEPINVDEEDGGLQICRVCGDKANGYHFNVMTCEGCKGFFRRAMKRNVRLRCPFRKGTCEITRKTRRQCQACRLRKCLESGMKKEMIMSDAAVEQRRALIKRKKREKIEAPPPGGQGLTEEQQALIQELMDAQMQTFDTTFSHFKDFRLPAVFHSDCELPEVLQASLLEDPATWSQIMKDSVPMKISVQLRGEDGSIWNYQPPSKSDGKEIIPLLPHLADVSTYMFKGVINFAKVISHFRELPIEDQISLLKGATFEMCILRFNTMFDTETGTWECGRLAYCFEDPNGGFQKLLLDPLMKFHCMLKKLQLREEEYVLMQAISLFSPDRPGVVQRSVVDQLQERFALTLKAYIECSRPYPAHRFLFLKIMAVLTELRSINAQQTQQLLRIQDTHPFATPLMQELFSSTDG
A short description of assay [13]: qHTS assay for small molecule activators of the human pregnane X receptor (PXR) signaling pathway (AID 720659; call rule not given here; also: 0% is about no effect). To be noted: DPX-2 HepG2 CYP3A4-luciferase, 24 h; series mostly up to 92.3 µM.
Assay [14] deals with Phospholipid hydroperoxide glutathione peroxidase GPX4 (Homo sapiens) (UniProt P36969). Put plainly: Primary qHTS Assay for Inhibitors of Recombinant Selenoprotein Glutathione Peroxidase 4 (GPX4) (AID 1845192). Also: nearly all actives have a fitted effect of over 65% in size. Also: potency is read from the fitted curve at half-maximal effect. To be noted: recombinant GPX4, GR-coupled NADPH fluorescence, 15 min; series mostly up to 50 µM. In short, it runs like this: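 qHTS, GR-coupled: GPX4 200 nM + cpd 30 min RT → GSH 1 mM, NADPH 0.5 mM, GR 100 nM → CHP 0.5 mM start; fluor 340/450 at t0 and t15 min; no-enzyme wells as control.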
Chain of Phospholipid hydroperoxide glutathione peroxidase GPX4 (Homo sapiens) (P36969 whole entry, looked up): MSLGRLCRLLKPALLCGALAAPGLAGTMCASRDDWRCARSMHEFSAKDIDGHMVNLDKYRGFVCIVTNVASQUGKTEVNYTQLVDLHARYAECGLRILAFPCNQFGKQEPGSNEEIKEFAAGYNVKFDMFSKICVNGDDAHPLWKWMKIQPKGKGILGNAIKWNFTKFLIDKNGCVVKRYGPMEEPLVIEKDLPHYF

The nature of assay [15]: Viability counterscreen for antagonist of constitutive androstane receptor (CAR) against the NCATS DSHEA and TCM libraries (AID 1794837).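 Also: compound exposure lasted 24 h before viability reading; 0% is about no effect.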 The conditions noted are these: CAR reporter cell line viability counterscreen, qHTS; series mostly up to 40 µM. In short, it runs like this:
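HepG2-CYP2B6-hCAR cells, 2,500/well, were exposed 24 hr at 37C to substances together with 48 uM CITCO (final). Viability was read as CellTiter-Fluor fluorescence (Ex/Em 405/540 nm) after 1 hr.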
On the technique in general: A counterscreen serves to expose hits that act by an unwanted route or on another target.

Assay [16] is described as follows: Viability counterscreen for agonist of constitutive androstane receptor (CAR) against the NCATS DSHEA and TCM libraries (AID 1794838). Also: 0% is about no effect. The conditions noted are these: HepG2 cell viability counterscreen, CAR agonist assay, co-treated with 0.75 µM CAR antagonist; series mostly up to 40 µM. In short, it runs like this: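 HepG2-CYP2B6-hCAR cells (2,500/well) treated 24 h at 37C with compounds plus 0.75 uM PK11195; viability read by CellTiter-Fluor fluorescence, Ex/Em 405/540 nm.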

Assay [17] concerns the target Nuclear receptor subfamily 1 group I member 3 (Homo sapiens) (UniProt Q14994). Put plainly: Primary qHTS for agonist of constitutive androstane receptor (CAR) against the NCATS DSHEA and TCM libraries (AID 1794839).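 Also: HepG2 cells expressing human CAR with a CYP2B6 reporter plus PK11195 antagonist; 0% is about no effect.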 The conditions noted are these: CAR agonist reporter cells, qHTS luminescence, CAR antagonist co-added at 0.75 µM; series mostly up to 40 µM. In short, it runs like this: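 HepG2-CYP2B6-hCAR cells, 2,500/well, attached 5 h, then dosed with 0.75 µM PK11195 (final) for 24 h at 37 °C. Luciferase luminescence read (ONE-Glo); CellTiter-Fluor viability (Ex/Em 405/540 nm) in same wells; CITCO positive control.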

Assay [18] can be described thus: HepG2 viability counterscreen (readout 2: ATP content) against the NCATS DSHEA and TCM libraries (AID 1794840). Also: 0% is about no effect. To be noted: ATP content luminescence; series mostly up to 27.3 µM. In short, it runs like this: (§2)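 HepG2 cells, 1,000/well, attached ~4 h, then exposed ~24 h at 37C to substances. Protease activity read by fluorescence of 25 uM GF-AFC (Ex/Em 380/510 nm) after 30 min; ATP then by CellTiter-Glo luminescence.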

A short description of assay [19]: HepG2 viability counterscreen (readout 1: protease activity) against the NCATS DSHEA and TCM libraries (AID 1794841).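 Also: cells exposed to compounds for about 24 h before the protease read; 0% is about no effect.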 The conditions noted are these: qHTS concentration series; series mostly up to 27.3 µM. In outline: as §2
Assay [20] has as its target Cytochrome P450 2D6 (Homo sapiens) (UniProt P10635). Kind of assay: qHTS for inhibitors of CYP2D6 against the NCATS DSHEA and TCM libraries (AID 1919972). Also: % is scaled to controls: 0 for no effect and ±100 for the full control effect. To be noted: CYP2D6 enzymatic inhibition, luminescence qHTS; series mostly up to 34.1 µM. In short, it runs like this: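 CYP2D6 enzyme with pro-luciferin substrate in manufacturer buffer (typically 100 mM KPO4), preincubated 15 min RT with substances (most at 19.5 nM upward); NADPH regeneration system (1x) started 30–45 min RT reaction; P450-Glo luminescence read after 30 min; quinidine as intraplate control.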

Chain of Cytochrome P450 2D6 (Homo sapiens) (P10635 whole entry, looked up): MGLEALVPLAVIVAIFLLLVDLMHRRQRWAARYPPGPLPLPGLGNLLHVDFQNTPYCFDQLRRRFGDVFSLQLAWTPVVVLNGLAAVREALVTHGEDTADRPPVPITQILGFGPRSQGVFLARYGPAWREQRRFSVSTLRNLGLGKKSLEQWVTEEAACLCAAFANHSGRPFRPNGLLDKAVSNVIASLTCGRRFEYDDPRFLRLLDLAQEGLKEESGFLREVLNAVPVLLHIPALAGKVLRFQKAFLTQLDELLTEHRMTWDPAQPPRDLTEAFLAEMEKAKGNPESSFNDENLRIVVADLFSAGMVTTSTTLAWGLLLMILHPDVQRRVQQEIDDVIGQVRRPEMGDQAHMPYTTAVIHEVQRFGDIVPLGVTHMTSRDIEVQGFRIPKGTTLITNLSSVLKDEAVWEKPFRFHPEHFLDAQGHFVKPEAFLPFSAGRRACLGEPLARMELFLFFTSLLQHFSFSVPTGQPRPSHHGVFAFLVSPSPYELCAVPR
Chain of Peroxisome proliferator-activated receptor alpha (Homo sapiens) (Q07869 whole entry, looked up): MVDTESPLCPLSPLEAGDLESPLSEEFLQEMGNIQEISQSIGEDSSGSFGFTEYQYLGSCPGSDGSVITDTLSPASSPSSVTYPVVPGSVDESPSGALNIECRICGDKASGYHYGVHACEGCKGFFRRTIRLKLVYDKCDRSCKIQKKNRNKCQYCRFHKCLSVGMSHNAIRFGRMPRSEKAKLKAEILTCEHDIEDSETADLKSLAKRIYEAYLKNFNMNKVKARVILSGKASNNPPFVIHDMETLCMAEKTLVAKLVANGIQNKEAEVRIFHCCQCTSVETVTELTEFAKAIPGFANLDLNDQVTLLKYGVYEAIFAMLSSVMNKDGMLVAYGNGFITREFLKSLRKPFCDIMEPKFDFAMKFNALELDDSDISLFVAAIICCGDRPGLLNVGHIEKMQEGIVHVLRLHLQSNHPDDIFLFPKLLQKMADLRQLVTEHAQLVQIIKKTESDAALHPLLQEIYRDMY
Chain of Thyroid hormone receptor beta (Homo sapiens) (P10828 whole entry, looked up): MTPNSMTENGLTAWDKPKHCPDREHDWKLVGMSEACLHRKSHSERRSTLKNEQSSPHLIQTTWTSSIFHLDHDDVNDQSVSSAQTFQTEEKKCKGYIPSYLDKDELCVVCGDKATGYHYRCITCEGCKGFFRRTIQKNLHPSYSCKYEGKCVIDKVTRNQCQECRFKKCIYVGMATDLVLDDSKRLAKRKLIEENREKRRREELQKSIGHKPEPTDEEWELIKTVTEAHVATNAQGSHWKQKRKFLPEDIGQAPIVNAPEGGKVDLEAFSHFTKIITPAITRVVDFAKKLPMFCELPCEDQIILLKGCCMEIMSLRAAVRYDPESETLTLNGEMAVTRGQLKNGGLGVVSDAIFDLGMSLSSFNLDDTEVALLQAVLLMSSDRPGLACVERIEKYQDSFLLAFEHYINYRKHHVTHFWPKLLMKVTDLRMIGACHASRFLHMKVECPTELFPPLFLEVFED
Chain of Nuclear receptor subfamily 1 group I member 3 (Homo sapiens) (Q14994 whole entry, looked up): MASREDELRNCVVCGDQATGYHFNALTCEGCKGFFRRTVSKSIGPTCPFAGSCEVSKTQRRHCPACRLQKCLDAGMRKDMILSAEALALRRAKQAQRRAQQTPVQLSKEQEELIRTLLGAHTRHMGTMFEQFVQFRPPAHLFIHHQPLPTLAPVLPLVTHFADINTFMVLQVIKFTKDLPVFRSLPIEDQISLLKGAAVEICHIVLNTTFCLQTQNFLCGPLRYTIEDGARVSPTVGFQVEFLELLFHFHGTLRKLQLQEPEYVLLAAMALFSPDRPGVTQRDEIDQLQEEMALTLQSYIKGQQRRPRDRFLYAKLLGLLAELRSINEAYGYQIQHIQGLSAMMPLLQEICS

As for `CCCCCCCCOC(=O)c1cc(O)c(O)c(O)c1`, the max response in assay [1] is -19.5%; in assay [9], -2.68% (inactive); in assay [11] it was -10.2% (inactive); in assay [12] it was -0.212% (inactive). Further, the Potency result in assay [2], in assay [7] and in [10] was “inactive” each time. For the same molecule, the result in assay [3], in assay [4], in assay [5] and in assay [13] was inactive. In assay [6], the activity change % (negative = inhibition) was -6.19% (inactive). Further, in [8], the activation is 0.999% (inactive).

As to `COc1ccc2c(O[C@H]3CC4C(=O)N(C)CCCC/C=C\[C@@H]5C[C@@]5(C(=O)NS(=O)(=O)C5CC5)NC(=O)[C@@H]4C3)cc(-c3nc(C(C)C)cs3)nc2c1C` (some centres not stated), in [14], the Potency is 2 µM (active).

As for `C=C[C@@H]1C[C@]1(NC(=O)[C@@H]1C[C@@H]2CN1C(=O)[C@H](C(C)(C)C)NC(=O)O[C@@H]1C[C@H]1CCCCCc1nc3ccc(OC)cc3nc1O2)C(=O)NS(=O)(=O)C1CC1`, the Potency in [14] was 5.62 µM (active).

For the molecule `CC12CCC(CC1=O)C2(C)C` (configuration not stated), the max response in assay [1] is -33.5% and 11.1%; in [9], -4.19% (inactive) and 0.373% (inactive); in assay [11] it was -1.85% (inactive) and 2.1% (inactive); in assay [12], 4.6% (inactive) and -1.11% (inactive). For the same molecule, the Potency result in [2], in assay [7] and in assay [10] was “inactive” in each case. For the same molecule, the outcome in assay [3], in assay [4], in assay [5] and in [13] was inactive. Moreover, in assay [6], the activity change % (negative = inhibition) is 8% (inactive) and 6.78% (inactive). The activation in [8] was -0.66% (inactive) and 0.506% (inactive).

For `O=C1O[C@H]2[C@H](OC(O)[C@@H]2O)[C@@H]1O` (some centres not stated), in assay [14], the Potency result was “inactive”.

Turning to `COC(=O)N[C@H](C(=O)N1CCC[C@H]1c1ncc(-c2ccc3c(c2)O[C@@H](c2ccccc2)n2c-3cc3cc(-c4cnc([C@@H]5CCCN5C(=O)[C@@H](NC(=O)OC)C(C)C)[nH]4)ccc32)[nH]1)C(C)C`, the Potency in assay [14] is 6.31 µM (active).

On to `O=C(O)CCCCCCCCC(=O)O`, for which the max response is 1.66% in [1], -0.446% (inactive) in [9], -1.89% (inactive) in assay [11] and -1.81% (inactive) in [12]. Further, the Potency entry in [2], in [7] and in [10] was “inactive” each time. The outcome in assay [3], in assay [4], in assay [5] and in assay [13] was inactive. For the same molecule, the activity change % (negative = inhibition) in [6] is 3.38% (inactive). The activation in assay [8] is -2.45% (inactive).

With `OCC1=C[C@@H](O)[C@@H]2C=CO[C@@H](OC3O[C@H](CO)[C@@H](O)[C@H](O)[C@H]3O)[C@H]12` (some centres not stated), the molecule was classed as inactive in assay [15], in assay [16], in assay [18] and in [19]. For the same molecule, the Potency result in [17] and in assay [20] was “inactive” throughout.

For the molecule `CCCCCCCCCC=O`, the result in assay [15], in assay [16], in [18] and in assay [19] was inactive. The Potency entry in assay [17] and in [20] was “inactive” throughout.

Take `CCCCCC/C=C\CCCCCCCC(=O)O`: the outcome in assay [15], in assay [16], in assay [18] and in assay [19] was inactive. Also, the Potency result in assay [17] and in assay [20] was “inactive” throughout. Further, the Potency in assay [14] is 14.1 µM (active).
